A selection: hits, their analogues and other compounds. The true share with any hit is near 3.4%.
ssDAF12 agonist: S. stercoralis DAF-12 nuclear receptor activators, primary screen, cell-based, luminescence, HEK293, GRIP1 co-expression, lit1-tk-luc. HEK293 ssDAF-12/GRIP1 lit1-tk-luc reporter; % of 3 µM dafachronic acid response. activation, % at 6.8 µM. hit rate 1% among 370,000;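 active = activation above the mean over all tested compounds plus 3 SD, cut at about 0.9% in these data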;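 also: 0% = DMSO-only wells and 100% = 3 µM delta7-dafachronic acid wells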
hgDAF-12 ag: H. glycines DAF-12 receptor agonists, primary screen, cell-based, luminescence, HEK293, GAL4 fusion, UAS-luciferase; Nuclear hormone receptor DAF-12 (Heterodera glycines), GAL4 fusion; HEK293 GAL4-hgDAF12 UAS-luciferase reporter, agonist luminescence; normalized to butyrate control; activation, % at 6.8 µM; hit rate 1.8% among 370,000; AID 687014, 2013;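 active = activation above a cutoff set at the mean of all screened compounds plus 3 SD, cut at about 10% in these data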;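 also: 0% = DMSO wells and 100% = sodium butyrate wells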
APP 5'UTR act: activators of APP 5'UTR luciferase reporter, primary screen, SH-SY5Y cells. hit rate 1% among 190,000. activation, % at 2 µM. SH-SY5Y APP 5'UTR luciferase reporter, luminescence; zero percent = DMSO vehicle wells;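 active = activation above a set limit, based on mean plus 3 SD of controls, cut at about 140% in these data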
NF-kB neuron act: activators of NF-kB expression in neurons, primary screen, cell-based, HTS. human neuronal cells, NF-kB reporter expression; hits give high values. fold change at 12.5 µM. AID 1239, 2008. hit rate 1.6% among 190,000; in the data active = fold change above about 3.3
hcDAF12 agonist: H. contortus DAF-12 nuclear receptor activators, primary screen, cell-based, luminescence, HEK293, lit1-tk-luc reporter | HEK293 hcDAF-12 lit1-tk-luc reporter; 0% DMSO, 100% Δ7-dafachronic acid | activation, % at 6.8 µM | hit rate 1.4% among 370,000;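 active = activation above the mean of all tested compounds plus 3 SD, cut at about 5.5% in these data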;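 also: 100% = response to 3 µM Δ7-dafachronic acid high control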
Active calls of the source: *; / = no result shown.

SMILES	ssDAF12 agonist	hgDAF-12 ag	APP 5'UTR act	NF-kB neuron act	hcDAF12 agonist
Cn1c(SCc2ccccc2Cl)nc2c1c(=O)[nH]c(=O)n2C	1.5*	2	/	/	-1
Cc1ccccc1CNC(=O)c1ccc2ccccc2n1	-1	0	/	/	-1
COC(=O)[C@]12C[C@H](CC(=O)N3CCCC3)C(=O)N(CCc3ccc(OC)c(OC)c3)C1=C[C@H](C(C)(C)C)O[C@@H]2C	-2	4	/	/	-2
CC(/C=N/NC(=O)CSc1nnc(SCc2ccc(C)cc2)s1)=C\c1ccco1	-1	1	/	/	-2
COc1ccc(-n2ncc(Cl)c(Cl)c2=O)cc1	-1	0	-92	1.1	-2
CSc1nnc(N2C(=O)C(O)=C(C(=O)c3ccc(C)o3)C2c2ccc(C)cc2)s1 (centres undefined)	0	11*	/	/	5
C[C@H]1[C@H](N(Cc2ccccc2)Cc2ccccc2)CC[C@@]23CCCN2C(=O)CCC[C@@H]13	-1	-2	/	/	-1
Cc1ccn2cc(-c3cccc(NC(=O)c4cccs4)c3)nc2c1	-1	11*	10	1.8	-1
CC(C)(C)C1CCC(=NNC(=S)Nc2cccnc2)CC1 (centres undefined)	3.8*	0	29	0.91	-1
COc1ccc(/C=C/C(=O)c2ccccc2O)cc1	/	/	62	5*	/
CCOc1cc(/C=N/NC(=O)c2cccs2)cc([N+](=O)[O-])c1O	0	12*	70	0.92	2
c1cc(-c2cc3cc4c(cc3cn2)OCO4)cs1	1.2*	7	/	/	5.8*
COc1ccccc1Nc1cc2cc(Br)ccc2c(=O)[nH]1	0	2	/	/	6.2*
Cc1ccc(-c2onc3ccc(Cl)cc23)cc1	-1	6	13	1.1	-1
COc1ccc(-c2c(Cc3ccccc3)nc(NC(=O)c3ccccc3)n2Cc2ccc(OC)cc2OC)cc1	-1	4	/	/	2
COc1ccc(-n2c(SCC(=O)Nc3cc(C)on3)nc3c([nH]c4ccccc43)c2=O)cc1	1.1*	4	5	1.8	3
O=C(COc1ccc(Br)cc1Br)NC(=S)N1CCCc2ccccc21	/	/	21	0.42	/
Cn1c(Cc2c[nH]c3ccccc23)n[nH]c1=S	1.0*	1	3	1.1	4
CCCn1nnc(NC(=O)c2ccc(OC)cc2)n1	-1	5	-1	1.7	3
COc1cc(NC(=O)C2CCCN(S(=O)(=O)c3ccc(C)cc3)C2)cc(OC)c1 (centres undefined)	-2	-4	/	/	1
Cn1c(=O)[nH]c2ncn(C)c2c1=O	-1	11*	/	/	0
CC[C@]12c3[nH]c4ccc(Cl)cc4c3CCN1C(=O)[C@@H](CC(=O)NC/C=C(\C)CCC=C(C)C)C[C@@H]2C(=O)N1CCN(C(=O)c2ccco2)CC1	2.1*	0	/	/	-2
CC1=C2N=C(N)N(Cc3ccccc3)C(Cc3ccccc3)C2n2c(=O)n(-c3ccccc3)c(=O)n2C1 (centres undefined)	-1	2	/	/	1
CN(C)c1ccc(C=C2C(=O)OC(C)(C)OC2=O)cc1	0	1	11	1.2	-1
O=C(N/N=C/c1ccco1)c1[nH]ncc1Br	0	7	/	/	1
SMILES	ssDAF12 agonist	hgDAF-12 ag	APP 5'UTR act	NF-kB neuron act	hcDAF12 agonist
COc1ccc(-c2nc(-c3ccc(C(=O)O)cc3)no2)cc1	0	12*	/	/	6.9*
COc1cc2sc(NC(=O)c3ccco3)nc2cc1Cl	0	12*	/	/	5
Cc1ccc(S(=O)(=O)N2CCN(C(=O)Cn3c(=O)oc4ccccc43)CC2)cc1	1.0*	10	/	/	4
COC(=O)c1cnn(-c2ccc(F)cc2F)c1/C=N/NC(=S)Nc1ccccc1	-3	-3	/	/	-3
C[C@@H]1COc2cccc(F)c2S(=O)(=O)N1C	-1	2	/	/	-2
Cc1ccc(CSc2nnc(-c3cc(-c4ccc(F)cc4)n[nH]3)n2N)cc1	-2	0	/	/	-4
COc1ccccc1-n1cc(-c2ccc(Cl)cc2)[nH]c1=O	-1	-1	-9	1.1	6.4*
Nc1ccc2oc(-c3ccccc3Cl)cc(=O)c2c1O	0	9	45	6.5*	0
O=C1C[C@@H](O)[C@H](O)c2cccc(O)c21	0	-3	/	/	1
